# Measurements reported in patent US20250354175, “ATTP MV4-DERIVED SITE-SPECIFIC RECOMBINATION AND ITS USE FOR INTEGRATION OF SEQUENCE OF INTEREST” (INSTITUT NATIONAL DE RECHERCHE POUR L'AGRICULTURE, …, published 2025).
# Molecular target: T1, mv4Int (369 aa integrase) (Lactobacillus delbrueckii bacteriophage …)
# T1 chain: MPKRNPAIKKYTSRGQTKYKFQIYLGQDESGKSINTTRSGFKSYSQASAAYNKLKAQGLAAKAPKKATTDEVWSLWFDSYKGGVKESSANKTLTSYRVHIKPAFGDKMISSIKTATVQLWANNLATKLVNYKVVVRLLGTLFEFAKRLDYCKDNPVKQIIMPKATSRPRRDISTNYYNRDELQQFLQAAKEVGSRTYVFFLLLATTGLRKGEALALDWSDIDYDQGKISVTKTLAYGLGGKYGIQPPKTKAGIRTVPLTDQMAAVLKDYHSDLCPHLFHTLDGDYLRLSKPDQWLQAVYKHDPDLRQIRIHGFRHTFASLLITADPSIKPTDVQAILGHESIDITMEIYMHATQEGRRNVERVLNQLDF
# Experiment: cleavage_in_vitro; recombination with attP sharing same overlap
# Settings: tags: expressed from pET15b; label: Cy3; dsDNA, one strand shown
sequence,measurement,value
TCAAATAAGGTTTTCTCCTTAATAAGGTCAAATGGTATC,binding signal,15 fold decrease vs WT
